Experimental data from ChEMBL document CHEMBL1157539, “Thousands of chemical starting points for antimalarial lead identification” (Nature, 2010).

Key:
Format in all cases: functional
Plasmodium falciparum [1] = assay: GSK_TCMDC: Inhibition of Plasmodium falciparum 3D7 in whole red blood cells, using parasite LDH activity as an index of growth. Test compounds present at 2uM
Plasmodium falciparum [2] = assay: GSK_TCMDC: Inhibition of Plasmodium falciparum Dd2 in whole red blood cells, using parasite LDH activity as an index of growth. Test compounds present at 2uM
HepG2 = assay: GSK_TCMDC: Percent inhibition of human HepG2 cell line. Test compounds present at 10uM.

COc1ccc(NC(=O)CSc2nc(-c3ccccc3Cl)ns2)cc1OC was tested, and the Inhibition (Plasmodium falciparum [1]) was 97%, the Inhibition (Plasmodium falciparum [2]) was 63% and the Inhibition (HepG2) was 0%.
CN(Cc1ccccc1)C(=O)c1nn(CCCN2CCC(N3CCCC3)CC2)cc1-c1ccc(Cl)c(Cl)c1 showed an Inhibition (Plasmodium falciparum [1]) of 100%, an Inhibition (Plasmodium falciparum [2]) of 66% and an Inhibition (HepG2) of 43%.
O=C(Nc1ccc(-c2nc3ccccc3[nH]2)cc1)c1cnc(Cl)c(Cl)c1 gave an Inhibition (Plasmodium falciparum [1]) of 100%, an Inhibition (Plasmodium falciparum [2]) of 95% and an Inhibition (HepG2) of 11%.
Compound Fc1ccc2c(NN=Cc3ccccc3)ccnc2c1 has an Inhibition (Plasmodium falciparum [1]) of 100%, an Inhibition (Plasmodium falciparum [2]) of 99% and an Inhibition (HepG2) of 1%.
Compound O=C(NC1CCN(CCN2CCC(c3cn(CCO)c4ccccc34)CC2)CC1)c1ccc(-c2ccc(C(F)(F)F)cc2)cc1 has an Inhibition (Plasmodium falciparum [1]) of 98%, an Inhibition (Plasmodium falciparum [2]) of 54% and an Inhibition (HepG2) of 30%.
Compound CS(=O)(=O)c1ccc(-c2cncc(Cl)n2)cc1 has an Inhibition (Plasmodium falciparum [1]) of 100%, an Inhibition (Plasmodium falciparum [2]) of 95% and an Inhibition (HepG2) of 8%.
Compound COc1cc(-c2[nH]c(-c3ccc(OCCN(C)C)cc3)cc2-c2ccncc2)ccc1Cl.Cl has an Inhibition (Plasmodium falciparum [1]) of 93%, an Inhibition (Plasmodium falciparum [2]) of 33% and an Inhibition (HepG2) of 3%.
O=C(Nc1cccc(C(F)(F)F)c1)c1cccc(S(=O)(=O)NC2CCN(CC3CCCCC3)C2)c1.O=C(O)C(F)(F)F (centres undefined) showed an Inhibition (Plasmodium falciparum [1]) of 100%, an Inhibition (Plasmodium falciparum [2]) of 45% and an Inhibition (HepG2) of 37%.
With Cc1cc(N2CCCC2)nc(Nc2ccc(NC(=O)Nc3ccccc3)cc2)n1 the Inhibition (Plasmodium falciparum [1]) was 99%, the Inhibition (Plasmodium falciparum [2]) was 100% and the Inhibition (HepG2) was 35%.
Nc1cccc(CNCc2cccc(-c3cccc(-c4nc5cc(C(F)(F)F)ccc5[nH]4)c3)c2)c1.O=C(O)C(F)(F)F was tested, and the Inhibition (Plasmodium falciparum [1]) was 100%, the Inhibition (Plasmodium falciparum [2]) was 96% and the Inhibition (HepG2) was 8%.
In the case of Cc1ccc(CN2CCN(CC(O)COc3ccc4c(c3)CCC4)CC2)cc1 (centres undefined), the Inhibition (Plasmodium falciparum [1]) is reported as 95%, the Inhibition (Plasmodium falciparum [2]) is reported as 0% and the Inhibition (HepG2) is reported as 0%.
With COc1ccc(-c2cccc(NC(=O)c3ccc(Cl)cc3)c2)cc1CN1CCC(O)CC1.O=C(O)C(F)(F)F the Inhibition (Plasmodium falciparum [1]) was 100%, the Inhibition (Plasmodium falciparum [2]) was 43% and the Inhibition (HepG2) was 51%.
In the case of CS(=O)(=O)CCNCc1nc(-c2ccc3ncnc(Nc4ccc(OCc5cccc(F)c5)c(Cl)c4)c3c2)cs1.Cl, the Inhibition (Plasmodium falciparum [1]) is reported as 98%, the Inhibition (Plasmodium falciparum [2]) is reported as 34% and the Inhibition (HepG2) is reported as 8%.
Compound CCNC(C)(C)CN(Cc1ccc(-c2ccc(C(F)(F)F)cc2)cc1)C(=O)Cn1c(SCc2ccc(F)cc2)nc(=O)c2c1CCC2.O=C(O)C(O)C(O)C(=O)O has an Inhibition (Plasmodium falciparum [1]) of 95%, an Inhibition (Plasmodium falciparum [2]) of 94% and an Inhibition (HepG2) of 99%.
With CC(C)CNCc1cccc(-c2cccc(CNc3ccc4ncccc4c3)c2)c1.O=C(O)C(F)(F)F the Inhibition (Plasmodium falciparum [1]) was 92%, the Inhibition (Plasmodium falciparum [2]) was 28% and the Inhibition (HepG2) was 23%.
In the case of C[C@@H](N/C(=N\c1ccccc1Cl)Nc1ccc(C#N)cc1O)c1ccc(Br)cc1, the Inhibition (Plasmodium falciparum [1]) is reported as 98%, the Inhibition (Plasmodium falciparum [2]) is reported as 70% and the Inhibition (HepG2) is reported as 33%.
COc1cccc2c(N/N=C/c3ccccc3[N+](=O)[O-])ccnc12 gave an Inhibition (Plasmodium falciparum [1]) of 99%, an Inhibition (Plasmodium falciparum [2]) of 43% and an Inhibition (HepG2) of 8%.
Cc1cc(N(C)C)nc(Nc2ccc(NC(=O)c3cccc(F)c3)cc2)n1 was tested, and the Inhibition (Plasmodium falciparum [1]) was 100%, the Inhibition (Plasmodium falciparum [2]) was 62% and the Inhibition (HepG2) was 0%.
In the case of CC1(C)N=C(N)N=C(N)N1OCc1cc(Cl)c(CON2C(N)=NC(N)=NC2(C)C)cc1Cl, the Inhibition (Plasmodium falciparum [1]) is reported as 94%, the Inhibition (Plasmodium falciparum [2]) is reported as 77% and the Inhibition (HepG2) is reported as 21%.
With CN(Cc1ccccc1)C1CCN(c2cc(NC(=O)c3cccc(F)c3)ccn2)CC1.O=C(O)C(F)(F)F the Inhibition (Plasmodium falciparum [1]) was 93%, the Inhibition (Plasmodium falciparum [2]) was 3% and the Inhibition (HepG2) was 2%.
Compound O=C(C=Cc1cn(-c2ccccc2)nc1-c1cccs1)N1CCN(c2ccncc2)CC1 has an Inhibition (Plasmodium falciparum [1]) of 100%, an Inhibition (Plasmodium falciparum [2]) of 61% and an Inhibition (HepG2) of 31%.
For Fc1ccc(Nc2ccnc3cc(I)ccc23)c(Cl)c1, the Inhibition (Plasmodium falciparum [1]) was 95%, the Inhibition (Plasmodium falciparum [2]) was 24% and the Inhibition (HepG2) was 35%.
O=C(NCCN1CCCCC1)c1cc2cc(-c3ccccc3)ccc2n1S(=O)(=O)c1ccccc1 was tested, and the Inhibition (Plasmodium falciparum [1]) was 90%, the Inhibition (Plasmodium falciparum [2]) was 0% and the Inhibition (HepG2) was 15%.
